From PubChem BioAssay AID1159580 (chemical genetic matrix, 2015)
The campaign covered roughly 5,500 compounds. About 2,000 (36%) were called active. Another 18% or so got no clear call; they are omitted. No stated cut-off is given here; in the data, active means normalized growth mostly below about 0.91 (no sharp cut-off); inconclusive means no clear call, values can overlap the other calls; inactive means mostly above about 0.92. This is one part of the list.

Experiment: chemical genetic growth profiling, strain panel (AID 1159580);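 further: tested at 20 µM; growth read once vehicle control cultures reached saturation at 30 °C; 1 = growth at the plate median or of vehicle wells; lower values mean less growth of the strain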
Settings: growth OD
[1] = S. cerevisiae deletion strains, locus YDL101C, strain DUN1, active compounds read low
[2] = S. cerevisiae deletion strains, locus YHR030C, strain SLT2, active compounds read low

Measured: normalized growth

CCCCCCCC1CCC/C1=N/OC(=O)c1cccs1 (configuration not stated)
inactive: S. cerevisiae deletion strains, locus YAR019C, strain CDC15, active compounds read low 1.01 | S. cerevisiae deletion strains, locus YBL105C, strain PKC1, active compounds read low 1.01 | S. cerevisiae deletion strains, locus YBR135W, strain CKS1, active compounds read low 1.01 | S. cerevisiae deletion strains, locus YBR136W, strain MEC1, active compounds read low 1 | S. cerevisiae deletion strains, locus YBR160W, strain CDC28, active compounds read low 0.997 | S. cerevisiae deletion strains, locus YDL017W, strain CDC7, active compounds read low 0.995 | S. cerevisiae deletion strains, locus YDL028C, strain MPS1, active compounds read low 0.999 | [1] 0.973 | S. cerevisiae deletion strains, locus YDL108W, strain KIN28, active compounds read low 0.996 | S. cerevisiae deletion strains, locus YDL132W, strain cdc53, active compounds read low 0.991 | S. cerevisiae deletion strains, locus YDL214C, strain PRR2, active compounds read low 0.965 | S. cerevisiae deletion strains, locus YDR052C, strain DBF4, active compounds read low 0.983 | S. cerevisiae deletion strains, locus YDR054C, strain cdc34, active compounds read low 0.989 | S. cerevisiae deletion strains, locus YDR226W, strain ADK1, active compounds read low 0.996 | S. cerevisiae deletion strains, locus YDR477W, strain SNF1, active compounds read low 0.957 | S. cerevisiae deletion strains, locus YER123W, strain YCK3, active compounds read low 0.947 | S. cerevisiae deletion strains, locus YER133W, strain GLC7, active compounds read low 0.97 | S. cerevisiae deletion strains, locus YFL009W, strain cdc4, active compounds read low 0.992 | S. cerevisiae deletion strains, locus YFL029C, strain CAK1, active compounds read low 1.01 | S. cerevisiae deletion strains, locus YFR003C, strain YPI1, active compounds read low 1.01 | S. cerevisiae deletion strains, locus YFR019W, strain FAB1, active compounds read low 0.938 | S. cerevisiae deletion strains, locus YFR028C, strain CDC14, active compounds read low 0.98 | S. cerevisiae deletion strains, locus YGR040W, strain KSS1, active compounds read low 0.967 | S. cerevisiae deletion strains, locus YGR052W, strain FMP48, active compounds read low 0.988 | S. cerevisiae deletion strains, locus YGR092W, strain DBF2, active compounds read low 0.906 | S. cerevisiae deletion strains, locus YHR079C, strain IRE1, active compounds read low 0.871 | S. cerevisiae deletion strains, locus YHR082C, strain KSP1, active compounds read low 1.07 | S. cerevisiae deletion strains, locus YHR205W, strain SCH9, active compounds read low 0.753 | S. cerevisiae deletion strains, locus YIL147C, strain SLN1, active compounds read low 0.992 | S. cerevisiae deletion strains, locus YJL095W, strain BCK1, active compounds read low 0.91 | S. cerevisiae deletion strains, locus YJL128C, strain PBS2, active compounds read low 1.01 | S. cerevisiae deletion strains, locus YJL157C, strain FAR1, active compounds read low 0.967 | S. cerevisiae deletion strains, locus YJR016C, strain ILV3, active compounds read low 0.99 | S. cerevisiae deletion strains, locus YJR066W, strain TOR1 (second series), active compounds read low 0.934 | S. cerevisiae deletion strains, locus YJR066W, strain TOR1, active compounds read low 0.986 | S. cerevisiae deletion strains, locus YKL048C, strain ELM1, active compounds read low 0.985 | S. cerevisiae deletion strains, locus YKL067W, strain YNK1, active compounds read low 0.939 | S. cerevisiae deletion strains, locus YKL101W, strain HSL1, active compounds read low 0.934 | S. cerevisiae deletion strains, locus YKL193C, strain SDS22, active compounds read low 1.02 | S. cerevisiae deletion strains, locus YKL203C, strain TOR2, active compounds read low 1 | S. cerevisiae deletion strains, locus YLR133W, strain CKI1, active compounds read low 0.96 | S. cerevisiae deletion strains, locus YLR403W, strain SFP1, active compounds read low 0.945 | S. cerevisiae deletion strains, locus YML070W, strain DAK1, active compounds read low 0.902 | S. cerevisiae deletion strains, locus YMR001C, strain CDC5, active compounds read low 1.02 | S. cerevisiae deletion strains, locus YMR205C, strain PFK2 (second series), active compounds read low 0.944 | S. cerevisiae deletion strains, locus YMR277W, strain FCP1, active compounds read low 1.03 | S. cerevisiae deletion strains, locus YNL006W, strain LST8, active compounds read low 1.01 | S. cerevisiae deletion strains, locus YNL020C, strain ARK1, active compounds read low 0.896 | S. cerevisiae deletion strains, locus YNL161W, strain CBK1, active compounds read low 1.02 | S. cerevisiae deletion strains, locus YNL183C, strain NPR1, active compounds read low 0.944 | S. cerevisiae deletion strains, locus YNL207W, strain RIO2, active compounds read low 0.976 | S. cerevisiae deletion strains, locus YNL222W, strain SSU72, active compounds read low 1.02 | S. cerevisiae deletion strains, locus YNL307C, strain MCK1 (second series), active compounds read low 0.901 | S. cerevisiae deletion strains, locus YOL078W, strain AVO1, active compounds read low 1.02 | S. cerevisiae deletion strains, locus YOL136C, strain PFK27, active compounds read low 0.961 | S. cerevisiae deletion strains, locus YOR061W, strain CKA2, active compounds read low 0.88 | S. cerevisiae deletion strains, locus YOR119C, strain RIO1, active compounds read low 1.03 | S. cerevisiae deletion strains, locus YOR231W, strain MKK1, active compounds read low 0.859 | S. cerevisiae deletion strains, locus YOR329C, strain SCD5, active compounds read low 1.02 | S. cerevisiae deletion strains, locus YPL031C, strain PHO85, active compounds read low 0.935 | S. cerevisiae deletion strains, locus YPL153C, strain RAD53, active compounds read low 0.937 | S. cerevisiae deletion strains, locus YPL204W, strain HRR25, active compounds read low 0.919 | S. cerevisiae deletion strains, locus YPL209C, strain IPL1, active compounds read low 1 | S. cerevisiae deletion strains, locus YPR025C, strain CCL1, active compounds read low 1.02 | S. cerevisiae deletion strains, locus YPR106W, strain ISR1, active compounds read low 0.999 | S. cerevisiae deletion strains, locus YPR111W, strain DBF20, active compounds read low 0.991 | S. cerevisiae deletion strains, strain NNK1, active compounds read low 0.987 | S. cerevisiae deletion strains, strain TSCII, active compounds read low 0.995
active: [2] 0.763 | S. cerevisiae deletion strains, locus YLR113W, strain HOG1, active compounds read low 0.739 | S. cerevisiae deletion strains, locus YPL256C, strain CLN2, active compounds read low 0.858

COc1ccc(CN(Cc2ccc(OC)cc2)C(=O)c2cccs2)cc1
inactive: S. cerevisiae deletion strains, locus YAL013W, strain DEP1, active compounds read low 0.976 | S. cerevisiae deletion strains, locus YBR229C, strain ROT2, active compounds read low 0.974 | S. cerevisiae deletion strains, locus YCL061C, strain MRC1, active compounds read low 1.01 | [1] 0.969 | S. cerevisiae deletion strains, locus YDL134C, strain PPH21, active compounds read low 0.974 | S. cerevisiae deletion strains, locus YDR150W, strain NUM1, active compounds read low 0.98 | S. cerevisiae deletion strains, locus YEL061C, strain CIN8, active compounds read low 0.974 | S. cerevisiae deletion strains, locus YGR078C, strain PAC10, active compounds read low 1 | S. cerevisiae deletion strains, locus YGR229C, strain SMI1, active compounds read low 0.976 | [2] 0.971 | S. cerevisiae deletion strains, locus YHR087W, strain rtc3, active compounds read low 0.959 | S. cerevisiae deletion strains, locus YJR043C, strain POL32, active compounds read low 0.994 | S. cerevisiae deletion strains, locus YJR075W, strain HOC1, active compounds read low 0.976 | S. cerevisiae deletion strains, locus YLR039C, strain RIC1, active compounds read low 0.92 | S. cerevisiae deletion strains, locus YLR058C, strain SHM2 (second series), active compounds read low 0.99 | S. cerevisiae deletion strains, locus YLR085C, strain ARP6, active compounds read low 0.97 | S. cerevisiae deletion strains, locus YLR262C, strain YPT6, active compounds read low 0.925 | S. cerevisiae deletion strains, locus YML094W, strain GIM5, active compounds read low 0.953 | S. cerevisiae deletion strains, locus YMR219W, strain ESC1, active compounds read low 0.992 | S. cerevisiae deletion strains, locus YMR263W, strain SAP30, active compounds read low 1.01 | S. cerevisiae deletion strains, locus YMR307W, strain GAS1, active compounds read low 0.812 | S. cerevisiae deletion strains, locus YNL128W, strain TEP1, active compounds read low 0.973 | S. cerevisiae deletion strains, locus YNL153C, strain GIM3, active compounds read low 0.993 | S. cerevisiae deletion strains, locus YNL298W, strain CLA4 (second series), active compounds read low 0.973 | S. cerevisiae deletion strains, locus YNL322C, strain KRE1, active compounds read low 0.994 | S. cerevisiae deletion strains, locus YNR030W, strain Alg12, active compounds read low 0.931 | S. cerevisiae deletion strains, locus YOL006C, strain TOP1, active compounds read low 0.95 | S. cerevisiae deletion strains, locus YPL055C, strain LGE1, active compounds read low 0.945 | S. cerevisiae deletion strains, locus YPL241C, strain CIN2, active compounds read low 0.995 | S. cerevisiae deletion strains, locus YPR135W, strain CTF4, active compounds read low 0.952 | S. cerevisiae strains, strain wild type, active compounds read low 0.976
